Source: PubChem (several laboratories)
PP5 primary: inhibitors of human protein phosphatase 5 (PP5); purified PP5c, OMFP substrate fluorescence; inhibition, % at 6.7 µM; 0.18% of 320,000 active; AID 1987;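 active = inhibition above the campaign's mean inhibition across all tested compounds plus 3 SD, cut at about 9.5% in these data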;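 also: 0% = DMSO only and 100% = 100 µM cantharidin control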
Target sequence (P53041 whole entry, looked up): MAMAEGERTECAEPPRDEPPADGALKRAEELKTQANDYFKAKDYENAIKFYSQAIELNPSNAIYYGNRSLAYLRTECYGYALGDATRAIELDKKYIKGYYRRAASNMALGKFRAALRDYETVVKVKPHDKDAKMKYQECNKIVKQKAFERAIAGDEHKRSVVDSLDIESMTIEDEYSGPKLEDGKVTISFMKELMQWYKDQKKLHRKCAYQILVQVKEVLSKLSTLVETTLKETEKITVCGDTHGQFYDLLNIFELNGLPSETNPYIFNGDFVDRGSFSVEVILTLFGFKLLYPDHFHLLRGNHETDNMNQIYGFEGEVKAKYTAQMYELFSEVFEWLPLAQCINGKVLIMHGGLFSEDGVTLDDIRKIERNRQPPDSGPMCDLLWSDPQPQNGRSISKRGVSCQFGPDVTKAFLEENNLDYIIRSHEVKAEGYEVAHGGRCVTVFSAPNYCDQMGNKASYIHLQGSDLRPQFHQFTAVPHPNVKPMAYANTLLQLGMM
PP1 inh: counter-screen for PP5 inhibitors: inhibitors of human PP1-alpha. inhibition, % at 6.7 µM. purified PP1alpha, OMFP fluorescence. 0.9% of 320,000 active;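 active = inhibition above the mean inhibition of all tested compounds plus 3 SD, computed separately for each screening campaign, cut at about 15% in these data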
CSC inhib: cancer stem cell inhibition | cancer stem cell-like cells viability, luminescence | inhibition, % at 7.5 µM | 1.1% of 300,000 active; in the data active = inhibition above about 75%; tested in HMLE shEcad cells
Beta cell apopt: beta cell apoptosis inhibition; INS-1E cytokine-induced death, ATP luminescence, 48 h; percent of positive-control rescue, neutral wells zero; protection from apoptosis, % (concentration not given with the values); 0.8% of 300,000 active;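 active = Every replicate reaches about 75%, or at least half do and their mean reaches it too, limit read from the data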;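 also: 0% = cytokine-treated negative control wells and 100% = positive control rescue; higher means more ATP so stronger rescue from cytokine killing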
SKKanGAS inh: inhibitors of SKKanGAS S. pyogenes growth in kanamycin (SK-promoter or general growth effect) | BacTiter-Glo, 6 h | inhibition, % at 7.5 µM | 1.3% of 300,000 active;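 active = mean replicate score, as percent of positive control median, at least 50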;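 also: strain carries kanamycin resistance gene driven by streptokinase promoter and grows in 40 µg/ml kanamycin; loss of luminescence reflects streptokinase promoter inhibition or plain growth inhibition; 0% = median of DMSO wells and 100% = positive control at its reference dose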
PP1 inh confirm: confirmation of human PP1 phosphatase inhibitors | shares compounds with PP1 inh | purified PP1alpha, OMFP substrate fluorescence | inhibition, % at 6.7 µM | 52% of 1,900 active;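 active = mean PP1 inhibition above a set limit taken from the earlier primary screen, cut at about 15% in these data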
PP5 counter: PP5 phosphatase inhibition, counter-screen for PP1 inhibitors. shares compounds with PP1 inh. purified PP5c, OMFP fluorescence. inhibition, % at 6.7 µM. 4% of 1,900 active. AID 2360;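 active = mean PP5 inhibition over triplicate wells above about 9.5% taken from the earlier PP1 screen, limit read from the data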
* hit, by the source's call; / = no result given. Rows were chosen to be rich in hits. Some 3.1% of all compounds tested hit in one or more screens of this group.

SMILES	PP5 primary	PP1 inh	CSC inhib	Beta cell apopt	SKKanGAS inh	PP1 inh confirm	PP5 counter
c1ccc2c(CN3CCN(C4CCCCC4)CC3)c[nH]c2c1	0	0	2	5	-3	/	/
O=C1NC(=O)N(Cc2ccco2)C(=O)/C1=C/c1ccc(-c2cccc([N+](=O)[O-])c2)o1	1	33*	7	-8	/	16*	-7
COc1cc(C)c(CN2CC=C(c3ccc(F)cc3)CC2)cc1C	3	1	27	-1	0	/	/
CCN(CC)Cc1c[nH]c2ccccc12	1	-3	0	0	/	/	/
Cc1[nH]c2ccc(OC(F)(F)F)cc2c1CCNCc1cccc([N+](=O)[O-])c1	6	8	33	7	-2	/	/
CN1C(=O)C(=Cc2ccc(OCC(=O)Nc3ccccc3)cc2)C(=O)N(C)C1=O	2	1	17	-6	15	/	/
c1ccc2nc(OCCN3CC3)ccc2c1	3	3	24	-2	-1	/	/
CN(C)[C@@H]1C(=O)C(C(N)=O)=C(O)[C@@]2(O)C(=O)C3=C(O)c4c(O)cccc4[C@@](C)(O)[C@H]3[C@H](O)[C@@H]12	2	44*	-7	-5	-2	20*	-1
CCCCCn1c(=O)c(C(=O)Nc2ncccc2C)c(O)c2ccccc21	2	25*	-3	88*	101*	22*	-3
Cc1nccc2c1[nH]c1ccc(Br)cc12	0	21*	-2	-2	1	-1	-1
O=c1[nH]c(O)c(/C=C2\C=Nc3ccc(OCc4ccccc4)cc32)c(=O)[nH]1	0	19*	-11	-15	1	24*	-4
